Bioassay records (PubChem)
Mtb hypoxia rep = PubChem AID 1159583; M. tuberculosis hypoxia-regulated fluorescent reporter, fluorescence; fluorescence inhibition, % (concentration not given with the values); 0.1% of 300,000 active; in the data active = fluorescence inhibition mostly above about 23%, no sharp cut-off; inactive = mostly below about 17%
PfHsp40 yeast = rescue of yeast from PfHsp40 toxicity, primary screen, S. cerevisiae, ATP luminescence | growth rescue, % at 12.5 µM | 0.68% of 340,000 active | S. cerevisiae expressing PfHsp40, growth rescue | AID 504582, 2011; in the data active = growth rescue above about 28%, passing the limit was not always enough;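 also: yeast W303a lacking pdr1 and pdr3 grown in galactose medium; growth measured after three days at 30 °C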
RN4220 kill = growth inhibition of S. aureus RN4220, primary screen, OD600; 16 h; inhibition, % (no concentration beside the values); 0.33% of 330,000 active; in the data active = inhibition above about 85%
TcdB inh = TcdB glycohydrolase inhibitors, primary screen, biochemical, single point, plate reader | Toxin B (Clostridioides difficile), P18177 | TcdB glycohydrolase enzymatic assay | inhibition, % at 9.99 µM | 0.24% of 350,000 active | AID 652162, 2013; in the data active = inhibition above about 10%
MazF activator = activators of E. coli MazEF toxin-antitoxin RNase, primary screen, biochemical, fluorescence, uHTS | 0.32% of 350,000 active | AID 504720, 2011 | FAM/BHQ RNA-DNA oligo cleavage fluorescence, 5 h | Endoribonuclease toxin MazF (Escherichia coli (strain K12)), P0AE70 | activation, % at 20 µM; in the data active = activation above about 50%
Target sequence (P0AE70 whole entry, looked up): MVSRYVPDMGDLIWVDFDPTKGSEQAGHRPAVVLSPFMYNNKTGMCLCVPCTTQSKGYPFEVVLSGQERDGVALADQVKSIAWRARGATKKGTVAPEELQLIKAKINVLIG
Sa ugtP lethal = growth inhibition of ugtP-null S. aureus, primary screen, RN4220 ugtP deletion, OD600; 0.54% of 330,000 active; 16 h; growth inhibition, % (no concentration beside the values); AID 1259309, 2017; in the data active = growth inhibition above about 68%
Of the large screens only hits and unclear results are named; the others gave an inactive call; ! = a repeat was not active. A selection: hits, their analogues and other compounds. The true share with any hit is near 1.3%.

Cc1ccc(S(=O)(=O)c2ccc([N+](=O)[O-])cn2)cc1	PfHsp40 yeast 164 (not shown: Mtb hypoxia rep)
Cc1cc(C)cc(NC(=O)CN(C)S(=O)(=O)c2cnc[nH]2)c1	none (no result: TcdB inh)
Oc1ccc(-c2nc3cnccn3c2Nc2ccc3c(c2)OCCO3)cc1	TcdB inh 20
CCOC1OC(C(=O)NCc2nc3ccccc3[nH]2)=CC(C2CCCCC2)C1CCCO (configuration not stated)	none (no result: PfHsp40 yeast, TcdB inh, MazF activator)
CCCC(=O)N1CC2(C1)CN(C(=O)C1CCCCC1)[C@H](CO)c1[nH]c3cc(OC)ccc3c12	none (no result: Mtb hypoxia rep, PfHsp40 yeast, RN4220 kill, MazF activator, Sa ugtP lethal)
COc1ccccc1C(=O)NC(=S)Nc1ccccc1N1CCCC1	none (no result: Mtb hypoxia rep, RN4220 kill, MazF activator, Sa ugtP lethal)
Cc1cc(C(=O)NN=Cc2ccc(-c3cccc(Cl)c3Cl)o2)n[nH]1	none (no result: PfHsp40 yeast, TcdB inh, MazF activator)
NC(=O)C1(Nc2ccc(-c3ccc(Br)cc3)cc2)CCCC1	TcdB inh 11 (no result: Mtb hypoxia rep, RN4220 kill, Sa ugtP lethal)
COc1cc(C(C)=NNC(=O)CSc2nc3ccccc3n2C)ccc1O	none (no result: PfHsp40 yeast, TcdB inh, MazF activator)
Cc1cccc(N2CCN(CC(=O)N(C)Cc3ccccc3)CC2C)c1 (configuration not stated)	PfHsp40 yeast 44
CC(=O)OC1CCC2(C=NO)C(=CCC3C4CCC(=O)C4(C)CCC32)C1 (configuration not stated)	none (no result: PfHsp40 yeast, TcdB inh, MazF activator)
Cc1cc(C)c(C(=O)CN2C(=O)NC3(CCCCCC3)C2=O)cc1C	PfHsp40 yeast 52
CN1C(=S)N(c2cccnc2)C(=O)/C1=C\c1ccc(N(C)C)cc1	none
O=C(NC(=S)Nc1ccccc1N1CCCCC1)c1ccc(F)cc1Cl	Sa ugtP lethal 91
Cc1ccccc1N(CC(=O)NN=Cc1cc(Br)c(C)o1)S(C)(=O)=O	none (no result: PfHsp40 yeast, TcdB inh, MazF activator)
CC(=O)N1[C@@H]2Cn3c(ccc(C4=CCCC4)c3=O)[C@H]1[C@@H](C(=O)NC1CCCCC1)[C@@H]2CO	none (no result: Mtb hypoxia rep, PfHsp40 yeast, RN4220 kill, MazF activator, Sa ugtP lethal)
COc1c(O)cc2oc(-c3ccc(O)cc3)cc(=O)c2c1O	none
COc1ccccc1-c1cc(C(=O)NN=Cc2cccs2)c2ccccc2n1	none (no result: Mtb hypoxia rep, PfHsp40 yeast, TcdB inh, MazF activator)
CC(=O)OCC1=C(C(=O)O)N2C(=O)C(NC(=O)c3ccc(COc4cccc(Cl)c4Cl)o3)C2SC1 (configuration not stated)	RN4220 kill 100, Sa ugtP lethal 100
CCC1OC(=O)C(C)C(OC2C[C@@](C)(OC)C(O)C(C)O2)C(C)C(OC2OC(C)CC(N(C)C)C2O)[C@](C)(O)CC(C)C(=NOCOCCOC)C(C)C(O)[C@]1(C)O (some centres not stated)	RN4220 kill 99.8, Sa ugtP lethal 100.1 (not shown: Mtb hypoxia rep, PfHsp40 yeast, TcdB inh, MazF activator)
O=C(OCC(=O)N1CCCCC1)c1ccccc1SCC(=O)N1CCCCC1	TcdB inh 15.9
CC1(C)S[C@@H]2[C@H](NC(=O)C(NC(=O)N3CCNC3=O)c3ccccc3)C(=O)N2[C@H]1C(=O)O (some centres not stated)	RN4220 kill 100, Sa ugtP lethal 100
CC(C)=CCc1c(O)cc(O)c2c1OC(c1ccc(O)cc1)CC2=O (configuration not stated)	PfHsp40 yeast 262 (no result: Mtb hypoxia rep)
Cc1ccc(C(=O)/C=C/c2ccccc2[N+](=O)[O-])cc1	none
CCOC(=O)c1c(C)sc2c1N(C(=O)CCl)c1cc(Cl)ccc1S2	Sa ugtP lethal 93 (no result: Mtb hypoxia rep, TcdB inh)
O=C1c2cc(Br)ccc2N(Cc2ccc(Br)cc2)S(=O)(=O)C1c1cc(Cl)c(Cl)cc1[N+](=O)[O-] (configuration not stated)	PfHsp40 yeast 143.3 (no result: Mtb hypoxia rep, RN4220 kill, Sa ugtP lethal)
Clc1ccc(C(c2ccc(Cl)cc2)n2cc[n+](CC(OCc3ccc(Cl)cc3Cl)c3ccc(Cl)cc3Cl)c2)cc1 (configuration not stated)	RN4220 kill 100, Sa ugtP lethal 100 (not shown: Mtb hypoxia rep)
CCOC(=O)N1CCN(C(=O)c2ccc3c(=O)n(Cc4ccccc4OC)c(=S)[nH]c3c2)CC1	PfHsp40 yeast 28.7 (no result: TcdB inh)
CCC(=O)Nc1ccc2c(c1)C(=O)N(C)[C@H]1CC[C@H](CC(=O)NCCCN(C)C)O[C@@H]1CO2	none (no result: Mtb hypoxia rep, PfHsp40 yeast, RN4220 kill, MazF activator, Sa ugtP lethal)
CCOC(=O)C=c1sc(=Cc2ccc3cc(OC)ccc3c2)c(=O)n1CC(=O)NCC1CCCO1 (configuration not stated)	none (no result: Mtb hypoxia rep, PfHsp40 yeast, TcdB inh, MazF activator)
O=C(C[C@@H]1C[C@@H]2c3cc(NC(=O)C4CCC4)ccc3O[C@@H]2[C@H](CO)O1)NCc1cccnc1	none (no result: Mtb hypoxia rep, PfHsp40 yeast, RN4220 kill, MazF activator, Sa ugtP lethal)
CCN(C(=O)CN1C(=O)NC2(CCC(C)CC2)C1=O)C1CCCCC1 (configuration not stated)	TcdB inh 13.7 (no result: Mtb hypoxia rep, PfHsp40 yeast, RN4220 kill, Sa ugtP lethal)
COc1ccc(OC)c2c1C(=O)c1ccccc1C2=O	none (no result: PfHsp40 yeast, TcdB inh)
C[C@H](CO)N1C[C@H](C)[C@H](CN(C)C(=O)c2cccc(F)c2)Oc2cc(-c3ccncc3)ccc2S1(=O)=O	none (no result: Mtb hypoxia rep, PfHsp40 yeast, RN4220 kill, MazF activator, Sa ugtP lethal)
